# According to PubChem BioAssay AID588689 (Southern Research Specialized Biocontainment Screening …, 2011):
# The campaign covered roughly 340,000 compounds. About 1,000 (0.29%) were called active. No stated cut-off is given here; in the data, inconclusive means inhibition above about 29% without an active follow-up result; inactive means below that. The list is a sample of the results. Measured potencies and affinities stand elsewhere.
# Target: Genome polyprotein (Dengue virus type 2 (strain 16681-PDK53)) (UniProt P29991)
# Experiment: Dengue-2 NS5 methyltransferase inhibitors, primary screen, biochemical, confirmation dose response (AID 588689)
# Settings: Dengue-2 NS5 methyltransferase capping enzyme assay, at 25 µM, stronger effect = higher value
# [1] = measured here: pilot screen replicate inhibition
Structure (SMILES),inhibition,inhibition [1]
O=S(=O)(c1ccc(Cl)cc1)N1CCN(CCc2ccncc2)CC1,-1.66% (inactive),
Cc1cccc(C(C)C)c1NC(=O)COC(=O)CNS(=O)(=O)c1ccccc1,0% (inactive),
O=C1NC2=C(C(=O)CCC2)C(c2ccc3ncccc3c2)N1 (centres undefined),0% (inactive),
C[C@H](CO)N1C[C@H](C)[C@@H](CN(C)C(=O)Nc2cc(F)ccc2F)Oc2ncc(-c3cccc(F)c3)cc2C1=O,0.58% (inactive),
O=C1C=C(c2ccc(C(=O)O)cc2)C[C@@H](c2ccc3c(c2)OCO3)C1,0.83% (inactive),
O=C(Cn1c(C(F)(F)F)nc2ccccc21)Nc1ccccc1N1CCOCC1,0.69% (inactive),
Cc1cc(-c2ccco2)n(CC(=O)NCCCc2ccccc2)n1,-4.87% (inactive),
COC(=O)c1cccc(CSc2nc(-c3ccccc3)c(C#N)c(=O)[nH]2)c1,11.1% (inactive),
N#Cc1c(-c2ccccc2)nc(SCc2cccc(Cl)c2)[nH]c1=O,19.5% (inactive),
O=C(CCC(=O)N1CCCC(Nc2ccccc2)C1)c1ccc(F)cc1 (centres undefined),2.72% (inactive),
COCCOC(=O)c1sc2nc[nH]c(=O)c2c1C,-12.3% (inactive),
Cc1ccc(S(=O)(=O)N2CCN(Cc3cccnc3)CC2)cc1,2.57% (inactive),
CC(=O)Nc1ccc(S(=O)(=O)N(C)CC(=O)OC(C)C(=O)NC2CCCCC2)cc1 (centres undefined),-5.07% (inactive),
Cc1[nH][nH]c(=O)c1C(c1ccccc1[N+](=O)[O-])C(C#N)C#N (centres undefined),-2.95% (inactive),
COc1cccc(C(C[N+](=O)[O-])c2c(C)[nH]n(-c3ccccc3)c2=O)c1 (centres undefined),8.91% (inactive),
Cc1[nH]n(-c2ccccc2)c(=O)c1C(C[N+](=O)[O-])c1ccccc1Cl (centres undefined),-8.87% (inactive),
Cc1[nH][nH]c(=O)c1[C@@H](c1ccccc1[N+](=O)[O-])C(C#N)C#N,14.4% (inactive),
Cc1c(C(c2cccc([N+](=O)[O-])c2O)c2c(C)n(C)n(-c3ccccc3)c2=O)c(=O)n(-c2ccccc2)n1C,-5.62% (inactive),
COc1ccccc1N=Nc1c(C)[nH]n(-c2ccccc2)c1=O,1.98% (inactive),-4.55%
S=C(Nc1ccccc1Cl)NC1CCCCCC1,-2.33% (inactive),
Cc1nnc(SCC(=O)Nc2nsc(-c3ccc(Cl)cc3)n2)s1,2.61% (inactive),
CCOc1ccc(S(=O)(=O)N2CCN(S(=O)(=O)c3ccc(C(C)=O)cc3)CC2)cc1,-2.49% (inactive),

Structure (SMILES),inhibition,inhibition [1]
CC1CN(CCc2ccccc2)C(C)C/C1=N/O (centres undefined),-3.09% (inactive),
Cc1c(Cl)cccc1NC(=S)N(Cc1cccnc1)Cc1ccccc1Cl,-4.52% (inactive),
O=C(NCCS(=O)(=O)NCc1cccs1)c1ccccc1,0% (inactive),
COc1ccc(C(=O)c2ccccc2C(=O)c2ccccc2)cc1,-0.81% (inactive),
Cc1cc(/C=C2/C(=O)NN(c3ccccc3)C2=O)c(C)n1-c1ccc(O)cc1,5.82% (inactive),
Cc1cc(/C=C2/C(=O)NN(c3ccccc3)C2=O)c(C)n1-c1cccc(O)c1,6.37% (inactive),
COC(=O)C1=C(C)NC(=O)/C1=C\c1cc(C)n(-c2ccccc2F)c1C,5.5% (inactive),
COC(=O)C1=C(C)NC(=O)/C1=C\c1cc(C)n(-c2ccccc2)c1C,5.15% (inactive),
Cc1nc(SCC(=O)N2CC(=O)Nc3ccccc32)nc(C)c1C,2.34% (inactive),
Cc1ccc(CS(=O)Cc2ccc(C(=O)NCc3ccc4c(c3)OCO4)o2)cc1 (centres undefined),-13.8% (inactive),
CC1CC(C)CN(S(=O)(=O)c2cccc(C(=O)N3CCN(c4ccc(F)cc4)CC3)c2)C1 (centres undefined),-0.73% (inactive),
CC(C)NC(=O)C1CCN(C(=O)N(C)C)CC1,0.71% (inactive),
O=C(O)c1ccc(NC(=S)NC(=O)c2ccc(-c3ccc(Br)cc3)o2)cc1,-8.03% (inactive),
Cc1c(NC(=S)NC(=O)c2ccc(-c3ccc(Cl)cc3)o2)cccc1C(=O)O,8.19% (inactive),
O=Nc1c(-c2ccccc2)n(O)[n+]([O-])c1-c1ccccc1,-16.7% (inactive),
COc1cccc(CN2CC(C(=O)NCCN3CCOC3=O)CCC2=O)c1 (centres undefined),-9.76% (inactive),
COC(=O)C1=CN(c2ccc(OC)cc2)C=C(C(=O)OC)C1c1ccc([N+](=O)[O-])cc1,-9.75% (inactive),
Cc1ccc(Cn2nnc(C(=O)Nc3cccc(C)c3C)c2N)cc1,-0.68% (inactive),
Cc1cccc(S(=O)(=O)Nc2ccc(-n3c(C)nc4ccccc4c3=O)cc2)c1,-5.8% (inactive),
CSc1nc(Cl)c(Cc2ccc(OC(C)C)cc2)c(N(C)C)n1,-2.55% (inactive),
CSc1nc(O)c(C(c2ccccc2)c2c(O)nc(SC)[nH]c2=O)c(=O)[nH]1,-1.55% (inactive),
CSc1nc(O)c(C(c2ccc(C)cc2)c2c(O)nc(SC)[nH]c2=O)c(=O)[nH]1,5.27% (inactive),4.26%

Structure (SMILES),inhibition,inhibition [1]
C=CCOc1ccc(S(C)(=O)=O)cc1,1.32% (inactive),
C=CCOc1ccc(Oc2cc(C)nc(SC)n2)nn1,-6.11% (inactive),
COc1nc(SC)nc(Cl)c1Cc1ccc(OC(C)C)cc1,-6.55% (inactive),
CN1CCN(C(=O)/C(=C/c2cn(S(=O)(=O)N(C)C)c3ccccc23)NC(=O)c2ccccc2F)CC1,-5.9% (inactive),
CCC(C(=O)Nc1cccnc1)n1c(=O)[nH]c2ccccc2c1=O (centres undefined),-5.9% (inactive),
Cc1ccc(NC(=O)C2CCCN(C(=O)Nc3ccc(F)cc3)C2)cc1 (centres undefined),-4.13% (inactive),
Cc1cc(=O)[nH]c(-c2cccs2)n1,10.8% (inactive),
CC[C@H](C)Cc1cn([C@@H](CCCN=C(NC(=O)OC(C)(C)C)NC(=O)OC(C)(C)C)C(=O)NCCCCCCCCCCC(=O)N2CCN(C(=O)OC(C)(C)C)CC2)nn1,-0.83% (inactive),
Cc1csc(N(C(=O)c2cccc(S(=O)(=O)N(C)C)c2)c2ccccc2)n1,-1.38% (inactive),
CCC(C(=O)OCC(=O)Nc1ccc2[nH]c(=O)[nH]c2c1)c1ccccc1 (centres undefined),2.16% (inactive),
COc1ccc(N(CC(=O)NCCSCc2ccco2)S(=O)(=O)c2ccccc2)cc1,-3.68% (inactive),
Fc1cccc(/C=N/Nc2nccnc2Cl)c1,-2.31% (inactive),
Cc1ccccc1S(=O)(=O)N1[C@@H](c2ccc(Cl)cc2)C(C(=O)O)=CC[C@H]1c1ccc(Cl)cc1,23.8% (inactive),2.15%
Cc1ccccc1S(=O)(=O)N1[C@@H](c2ccccc2)C(C(=O)O)=CC[C@H]1c1ccc(Cl)cc1,12.8% (inactive),
Cc1ccc([C@@H]2CC=C(C(=O)O)[C@H](c3ccccc3)N2S(=O)(=O)c2ccccc2C)cc1,11.1% (inactive),
Cc1ccc([C@H]2C(C(=O)O)=CC[C@@H](c3ccc(C)cc3)N2S(=O)(=O)c2ccccc2C)cc1,13.7% (inactive),
COc1cccc(NC(=O)c2ccc(N3C(=O)C4CC=CCC4C3=O)cc2)c1 (centres undefined),0.77% (inactive),
CN(C)C(CNC(=O)C1CCN(S(=O)(=O)c2cccc(C(F)(F)F)c2)CC1)c1ccccc1 (centres undefined),0% (inactive),
O=C(COc1ccc(F)c(Cl)c1)Nc1ccc(N2CCOCC2)cc1,-11.9% (inactive),
CCCC(C(=O)O)N1C(=O)/C(=C/c2cccn2C)SC1=S (centres undefined),-53.1% (inactive),
CN1C(=O)/C(=C2\SC(=S)N(C(CCC(=O)O)C(=O)O)C2=O)c2ccccc21 (centres undefined),8.73% (inactive),
Cc1c(N2C(=O)/C(=C3\C(=O)N(CC(=O)O)c4ccccc43)SC2=S)c(=O)n(-c2ccccc2)n1C,36.3% (inactive),

Structure (SMILES),inhibition,inhibition [1]
O=C(O)C(Cc1ccc(O)cc1)N1C(=O)c2ccccc2C1=O (centres undefined),-2.65% (inactive),
O=C(Nc1ccccc1)N1CCNCC1,-6.32% (inactive),
CC1(C)OC1(C#N)c1ccccc1 (centres undefined),-5.44% (inactive),
CCN(CC)S(=O)(=O)c1ccc(Nc2ccc(-c3ccc4c(c3)OCCO4)nn2)cc1,-4.94% (inactive),
CC(=O)N1CCN(c2ccc(NC(=S)NC(=O)c3ccc(C)c([N+](=O)[O-])c3)cc2)CC1,-2.35% (inactive),
O=C(NC(=O)c1cc([N+](=O)[O-])ccc1Cl)C1=C(N2CCCC2)COC1=O,-8.37% (inactive),
Cn1c(=N)c(S(=O)(=O)c2ccccc2)cc2c(=O)n3ccccc3nc21,-8.12% (inactive),
CCOC(=O)C1(C)/C(=N/Nc2ccc(Cl)cc2)C(=O)C(=O)N1c1ccccc1 (centres undefined),3.28% (inactive),
CCOC(=O)C1(C)/C(=N/Nc2ccccc2Cl)C(=O)C(=O)N1c1ccccc1 (centres undefined),-3.23% (inactive),
COC(C[C@@H](O)C[C@H](O)[C@@H](C)OCc1ccccc1)OC,-8.19% (inactive),
CC/C(=N/NC(=O)c1ccc2c(c1)OCO2)c1ccccc1O,3.08% (inactive),
Cc1cccc(CN2CCN(CC(=O)N3CCCC3)C2=O)c1,-5.66% (inactive),
CC(=O)C1=C(O)C(=O)N(c2cc(C(C)(C)C)on2)C1c1ccc(Br)cc1 (centres undefined),13.1% (inactive),
CC(=O)C1=C(O)C(=O)N(Cc2cccnc2)C1c1ccc(C(C)C)cc1 (centres undefined),-5.44% (inactive),
CC1=NNC(=O)C1C(c1ccccc1)C(C#N)C#N (centres undefined),-4.84% (inactive),
CC1=NN(Cc2ccccc2)C(=O)C1C(c1ccncc1)C(C#N)C#N (centres undefined),13.5% (inactive),
Cc1cccc(CN2CCN(C(c3ccccc3)c3ccc(Cl)cc3)CC2)c1 (centres undefined),2.93% (inactive),
CC1=NNC(=O)C1C(c1ccc(F)cc1)C(C#N)C#N (centres undefined),-10.2% (inactive),
S=C(N/N=C/c1ccc(Br)cc1)N1CCCCC1,2.36% (inactive),
CC(C)c1ccc(S(=O)(=O)N2CCN(C(=O)CCNS(=O)(=O)c3ccccc3F)CC2)cc1,2.2% (inactive),
